Measured values from PubChem BioAssay AID1445 (SRMLSC, 2008).
Hit rate of the full screen: of about 220,000 compounds, about 910 (0.41%) were called active.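 The calls were made as follows: active = primary inhibition above the hit cutoff, then over 50% inhibition at one or more dose response concentrations (cut at about 23% in these data, passing the limit was not always enough); inconclusive = conflicting primary data, or primary hits not chosen for dose response; inactive = low primary inhibition, or under 50% at every dose.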 The list comes from a sample in which actives are over-represented; it also holds similar structures and randomly drawn compounds. Entries with a potency or affinity are not part of this list.

Each molecule was assayed against Aminopeptidase N (Plasmodium falciparum (isolate 3D7)) (UniProt O96935) (assay: malaria alanyl aminopeptidase activity blockers – biochemical, fluorogenic H-Leu-NHMec substrate, 1536-well (AID 1445;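 also: plate controls were DMSO full reaction for no effect and no enzyme background for full effect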)). Details: recombinant M1AAP, H-Leu-NHMec fluorogenic kinetic assay; at 30 µM, hits give high values unless noted.
Sequence of Aminopeptidase N (Plasmodium falciparum (isolate 3D7)) (O96935 whole entry, looked up): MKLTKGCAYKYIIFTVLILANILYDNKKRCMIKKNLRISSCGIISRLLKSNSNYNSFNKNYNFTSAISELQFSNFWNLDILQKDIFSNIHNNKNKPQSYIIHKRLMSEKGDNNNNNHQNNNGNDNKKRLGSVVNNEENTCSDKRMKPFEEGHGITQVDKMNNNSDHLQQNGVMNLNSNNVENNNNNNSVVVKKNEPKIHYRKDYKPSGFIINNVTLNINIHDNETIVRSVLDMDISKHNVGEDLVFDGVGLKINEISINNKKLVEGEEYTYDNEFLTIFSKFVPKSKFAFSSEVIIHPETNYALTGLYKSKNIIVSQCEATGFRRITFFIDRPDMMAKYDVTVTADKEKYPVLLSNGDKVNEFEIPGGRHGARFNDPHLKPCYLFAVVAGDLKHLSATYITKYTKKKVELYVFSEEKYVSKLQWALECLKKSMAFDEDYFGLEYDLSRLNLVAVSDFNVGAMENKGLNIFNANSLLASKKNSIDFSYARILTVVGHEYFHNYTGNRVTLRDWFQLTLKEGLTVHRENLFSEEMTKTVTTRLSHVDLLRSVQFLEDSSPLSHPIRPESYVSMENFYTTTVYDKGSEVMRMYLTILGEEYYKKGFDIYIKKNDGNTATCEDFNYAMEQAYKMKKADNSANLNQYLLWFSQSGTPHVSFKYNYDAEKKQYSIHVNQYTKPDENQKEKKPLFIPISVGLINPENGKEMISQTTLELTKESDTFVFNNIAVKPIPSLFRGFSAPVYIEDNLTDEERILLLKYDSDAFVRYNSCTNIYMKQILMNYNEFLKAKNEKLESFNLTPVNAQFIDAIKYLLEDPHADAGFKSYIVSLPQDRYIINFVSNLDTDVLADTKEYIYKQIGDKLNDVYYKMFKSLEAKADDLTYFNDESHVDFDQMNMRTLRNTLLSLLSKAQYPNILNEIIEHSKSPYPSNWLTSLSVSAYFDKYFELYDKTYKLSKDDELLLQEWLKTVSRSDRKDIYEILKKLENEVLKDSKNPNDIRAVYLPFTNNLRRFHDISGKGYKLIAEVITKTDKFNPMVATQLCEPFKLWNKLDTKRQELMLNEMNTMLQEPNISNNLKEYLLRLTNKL
In the case of `C=CCN(C#N)c1nc(OC)nc(N2CCCC2)n1`, the inhibition is reported as -0.65% (inactive). `Cc1ccc(Cl)cc1NC(=O)COC(=O)C1CC1` was tested, and the inhibition was -9.09% (inactive). With `COC(=O)c1sccc1S(=O)(=O)Nc1ccc(S(N)(=O)=O)cc1` the inhibition was 2.58% (inactive). `COc1ccccc1N1CCN(c2ncnc3nc[nH]c23)CC1` was tested, and the inhibition was 3.64% (inactive). With `CC(=O)CC(c1ccc([N+](=O)[O-])cc1)c1c(O)c2ccccc2oc1=O` (stereo unspecified) the inhibition was 0.61% (inactive). For `Cc1ccc(C(c2nnnn2CCC(C)C)N2CCN(C)CC2)cc1` (stereo unspecified), the inhibition was -0.91% (inactive). `CCN1CCN(C(=O)C2CCN(Cc3cc(Cl)ccc3O)CC2)CC1` was tested, and the inhibition was 0.1% (inactive). For `C=CCn1c(CNc2ccccc2)nnc1SCC(=O)N/N=C/c1ccccc1O`, the inhibition was 30.8% (inactive). For `CCn1c(C(=O)N2CCC(C(=O)NCc3cccs3)CC2)cc2sccc21`, the inhibition was 18.2% (inactive). With `COc1cc(/C=C2\OC(=O)c3c(OC)cccc32)ccc1O` the inhibition was 18.4% (inactive). For `CCCN(CC1CC1)C(=S)NC(=O)C1CC1`, the inhibition was 3.89% (inactive). With `Cc1cccc(NC(=O)c2c(-c3ccccc3)noc2C)n1` the inhibition was 3.16% (inactive). `Cc1ccc(C(=O)Nc2ccccc2C(=O)O)cc1NC(=O)COc1c(C)cccc1C` was tested, and the inhibition was 4.7% (inactive). With `O=C(/C(=C/O)N=Nc1ccc(Cl)cc1)c1ccncc1` the inhibition was 0.62% (inactive). In the case of `CCCCCCC(=O)N(O)C1CC(=O)N(c2ccc(C)cc2)C1=O` (stereo unspecified), the inhibition is reported as 35.5% (inactive). With `CCOC(=O)C1CCCN(CC(=O)/C=C2/N(C)c3ccccc3C2(C)C)C1` (stereo unspecified) the inhibition was 9.72% (inactive). For `CC(=O)c1sc(NC(=O)CCCOc2ccc(Cl)cc2)nc1C`, the inhibition was -3.27% (inactive). `CC(C)c1ccc(C(N)=S)cc1` was tested, and the inhibition was 4.59% (inactive). With `Cc1nn(Cc2ccccc2)c(Cl)c1/C=C1\NC(=S)NC1=O` the inhibition was 4.75% (inactive). `COc1ccc(CCNC(=O)c2cc(-c3ccc(C)c(C)c3O)n[nH]2)cc1OC` was tested, and the inhibition was 0.7% (inactive). `NC(=O)c1cc2c3ccccc3ccn2c1-c1ccccc1` was tested, and the inhibition was 0.96% (inactive). In the case of `CC(=O)Nc1ccc(-c2ccccc2)s1`, the inhibition is reported as 25.4% (active). In the case of `Cc1ccc(C)c2c1cc(C)c1nnc(SCC(=O)N3CCCc4ccccc43)n12`, the inhibition is reported as 3.01% (inactive). For `CC(C)CSC1=NSC2=NC(=O)/C(=C\c3coc4ccccc4c3=O)C(=N)N12`, the inhibition was 19.5% (inactive). For `COc1ccc(NC(=O)Cn2nnc(C(=O)NCCc3ccc(OC)c(OC)c3)c2N)c(OC)c1`, the inhibition was 0.32% (inactive). For `O=C(Nc1ccccc1N1CCOCC1)c1ccccc1NS(=O)(=O)c1ccc(F)c(F)c1`, the inhibition was 5.56% (inactive). For `CCN1CC(CN(C)Cc2cn(-c3cccc(C)c3)nc2-c2cccc(F)c2)CC1=O` (stereo unspecified), the inhibition was 0.42% (inactive). For `CNC(=O)c1cc2c(ccc3ccccc32)o1`, the inhibition was 3.24% (inactive). `O=C(NNC(=O)c1ccccc1Br)c1ccc(Cl)cc1` was tested, and the inhibition was -5.75% (inactive). In the case of `CSc1ncc(Cl)c(C(=O)Nc2nnc(SC)s2)n1`, the inhibition is reported as 12.7% (inactive). For `COC(=O)[C@H](C)NC(=O)NC(C)CCc1ccccc1` (stereo partly specified), the inhibition was 13.4% (inactive). `COc1ccc(C(=O)NNC(=O)CSc2nnc(-c3cccnc3)n2C)cc1` was tested, and the inhibition was 10.3% (inactive). In the case of `Cc1cccc(-n2ccnc2SCC(=O)Nc2ccc3c(c2)OCCO3)c1`, the inhibition is reported as 3.89% (inactive). With `Cc1nn(-c2ccccc2)c(Cl)c1/C=C1\SC(=S)N(C)C1=O` the inhibition was -0.16% (inactive). For `O=C(Cn1nnc2ccccc21)Nc1ccccc1[N+](=O)[O-]`, the inhibition was -1.91% (inactive). In the case of `Cc1cccc(NC(=O)N2CCCC2C(=O)Nc2ccccc2)c1` (stereo unspecified), the inhibition is reported as 13.2% (inactive). For `COc1ccccc1NC(=O)Cn1nc(Cc2cccnc2)c2ccccc2c1=O`, the inhibition was 4.36% (inactive). `COc1cc(OC)cc(C2C(C#N)=C(N)Oc3n[nH]c(-c4cccnc4)c32)c1` (stereo unspecified) was tested, and the inhibition was 14.9% (inactive). `CCCCCCCC[n+]1cccc2c3ccccc3ccc21` was tested, and the inhibition was 29.8% (inactive). With `O=[N+]([O-])c1ccc(O)c(NC(=S)Nc2ccccc2)c1` the inhibition was -0.91% (inactive). With `N=c1c(C(=O)NCc2ccco2)cc2c(=O)n3ccccc3nc2n1Cc1ccccc1` the inhibition was 11.6% (inactive). `O=C(Nc1ccc(Cl)c(Cl)c1)C1CC(=O)N(c2ccc(Br)cc2)C1` (stereo unspecified) was tested, and the inhibition was -1.64% (inactive). For `O=C(NCc1ccco1)c1ccc(Cl)c(S(=O)(=O)N2CCOCC2)c1`, the inhibition was 0.38% (inactive). For `CCCCn1nnnc1NCc1cccnc1`, the inhibition was 4.66% (inactive). For `Cc1ccc(-n2c(N)c(C(=O)N3CCOCC3)sc2=S)cc1`, the inhibition was -1.83% (inactive). `O=C(NC(NC(=S)Nc1ccc(Cl)c(Cl)c1)C(Cl)(Cl)Cl)c1ccco1` (stereo unspecified) was tested, and the inhibition was 9.33% (inactive). For `Cc1cccc(NC(=O)CN2CCSc3ccccc32)c1`, the inhibition was 6.82% (inactive). For `Cc1nc(-c2cccc(NS(=O)(=O)c3ccc4ccccc4c3)c2)cs1`, the inhibition was 11.2% (inactive). `CCN(CC)S(=O)(=O)c1ccc(-c2nnc(SCC(=O)N3CCOCC3)o2)cc1` was tested, and the inhibition was -1.63% (inactive). With `O=C(NCCCc1ccccc1)c1ccncc1` the inhibition was -1.01% (inactive). With `Cc1cc(Oc2cc(N)cc([N+](=O)[O-])c2)ccc1Cl` the inhibition was 4.69% (inactive). `Cn1nnnc1SCC(=O)Nc1c(Cl)cccc1Cl` was tested, and the inhibition was -11.1% (inactive). `COc1cccc(OC)c1C(=O)Nn1c(-c2cccs2)nc2ccccc2c1=O` was tested, and the inhibition was 1.67% (inactive). With `C=CCNc1cc(C(F)(F)F)nc(-c2ccccn2)n1` the inhibition was -2.8% (inactive). With `Cc1sc2ncnc(SCc3ccc(C(=O)O)cc3)c2c1C` the inhibition was 8.46% (inactive). `CC1=CC(c2ccccc2)n2nc(NS(=O)(=O)c3ccc(C)cc3)nc2N1` (stereo unspecified) was tested, and the inhibition was 9.04% (inactive). In the case of `Cc1ccc(-c2csc3ncn(CC(=O)N4CCOCC4)c(=O)c23)cc1C`, the inhibition is reported as 16.1% (inactive). In the case of `S=C(NCCCn1ccnc1)NC1CCCCC1`, the inhibition is reported as 6.56% (inactive). `CCN=C1S/C(=C\c2cc(Br)ccc2OCC(=O)OCC)C(=O)N1CC` was tested, and the inhibition was 3.81% (inactive). `Cc1oc(S(=O)(=O)N(C)C)cc1C(=O)Nc1ccc(F)cc1` was tested, and the inhibition was 0.82% (inactive). For `Cc1ccc(-c2nc3ccccc3c(=O)n2NC(=O)c2cccs2)cc1`, the inhibition was 5.47% (inactive). With `Cc1cc(C)n(-c2ccc(Oc3ccccc3)c(S(=O)(=O)O)c2)n1` the inhibition was 1.18% (inactive). For `CCN1C(=S)SC(=O)C1=C1C=C(C)N(CCO)C(C)=C1`, the inhibition was 26.2% (active). `Cc1nc(/C(=N/O)C(N)=O)cs1` was tested, and the inhibition was 3.08% (inactive). With `C=CCn1c(CNc2ccc(C)cc2)nnc1SCC(=O)N/N=C/c1ccc(O)cc1` the inhibition was 14.4% (inactive). In the case of `CCN(CC)S(=O)(=O)c1ccc(-c2nnc(SC)o2)cc1`, the inhibition is reported as -2.39% (inactive). In the case of `Cc1cc(NS(=O)(=O)c2ccc(Nc3nc(-c4sc(N)nc4C)cs3)cc2)no1`, the inhibition is reported as 17.9% (inactive). In the case of `COc1cc(C=O)ccc1OCC(=O)N1CCCC1`, the inhibition is reported as -0.53% (inactive). `O=S(=O)(Nc1ccc(O)c(Sc2nc3ccccc3s2)c1)c1ccc(F)cc1` was tested, and the inhibition was 7.05% (inactive). `O=C(CSc1nc2nc(-c3cccs3)cc(C(F)(F)F)c2c(=O)[nH]1)Nc1ccc(F)c(F)c1` was tested, and the inhibition was 12.9% (inactive). For `Cc1ccc2nc(N=C(N)N)nc(C)c2c1`, the inhibition was 10.4% (inactive). For `C=C(C)c1cccc(C(C)(C)NC(=O)Nc2cc(C)ccn2)c1`, the inhibition was 14.8% (inactive). For `CCCCc1cc(=O)oc2c(CN3CCCC3)c(O)c(Cl)cc12`, the inhibition was 13.1% (inactive). `Cn1cc([N+](=O)[O-])c(C(=O)NNC(=O)c2ccc([N+](=O)[O-])cc2)n1` was tested, and the inhibition was 1.97% (inactive). For `COc1ccc(OC)c(-n2c(SCC(=O)NCc3ccco3)nnc2-c2c[nH]c3ccccc23)c1`, the inhibition was 24.5% (active). In the case of `CCOC(=O)c1ccc(NC(=S)NCCCN2CCOCC2)cc1`, the inhibition is reported as -1.32% (inactive). For `Cc1ccc2nc(-c3ccc(NC(=O)COCC(=O)O)cc3)sc2c1`, the inhibition was 14.2% (inactive). With `CC(/C=N/NC(=O)Cn1cnc2c1c(=O)n(C)c(=O)n2C)=C\c1ccco1` the inhibition was 5.25% (inactive). `Cc1ccc(S(=O)(=O)Nc2ccccc2-c2ccccc2NS(=O)(=O)c2ccc(C)cc2)cc1` was tested, and the inhibition was 17.1% (inactive). For `O=[N+]([O-])c1ccc2c(c1)oc1ccccc12`, the inhibition was -3.55% (inactive). For `COc1cc2c(cc1OC)CN(C(=O)CSc1n[nH]c(N)n1)CC2`, the inhibition was 0.58% (inactive). `COc1ccccc1NS(=O)(=O)c1cccc(NC(=O)Nc2ccccc2)c1` was tested, and the inhibition was 2.5% (inactive). For `O=C(O)c1ccc(-c2ccc(/C=C3\NC(=O)N(Cc4ccc(Cl)cc4)C3=O)o2)cc1`, the inhibition was 6.4% (inactive). `CSc1nnc(-c2cc(-c3ccc(C)cc3)nc3ccccc23)o1` was tested, and the inhibition was -2.26% (inactive). `C=C(C)c1cccc(C(C)(C)NC(=O)Nc2ccc(Cl)cn2)c1` was tested, and the inhibition was 6.48% (inactive). For `Cc1ccc(OCC(=O)Nc2ccc(N3CCN(C(=O)c4ccc(C)cc4)CC3)cc2)cc1`, the inhibition was -2.61% (inactive). `COc1ccc(/C=C/C(=O)NCc2cnn(C)c2C)cc1COc1ccc(Br)cc1` was tested, and the inhibition was -0.2% (inactive). With `O=C(CSc1nc2c(sc3ccccc32)c(=O)n1CCCN1CCOCC1)NCC1CCCO1` (stereo unspecified) the inhibition was 1.22% (inactive). For `O=C(NCc1ccco1)C1CCN(S(=O)(=O)c2cccc3cccnc23)CC1`, the inhibition was 0.35% (inactive). With `COc1ccc(C(=O)N/N=C/c2c(CO)cnc(C)c2O)cc1` the inhibition was 14.8% (inactive). For `CC(C)Cc1nnc(NC(=O)CSc2nc(O)c(-c3ccccc3)c(=O)[nH]2)s1`, the inhibition was 4.36% (inactive).
